Shown are actives, neighbours in structure and some others; about 3.1% of the full set was active somewhere.
Anthrax LF inh2: inhibitors of Bacillus anthracis lethal factor protease | P15917 | multiplex microsphere protease cleavage assay, LF | inhibition, % at 10 µM | 0.12% of 360,000 active | AID 588501; in the data active = inhibition above about 30%; inconclusive = no clear call, values can overlap the other calls; note: plate controls were buffer without enzyme for full effect and enzyme alone for no effect
BoNT A protease: BoNT A light chain protease inhibition; multiplex microsphere protease substrate cleavage, flow cytometry; inhibition, % at 10 µM; 0.17% of 360,000 active; in the data active = inhibition above about 30%; inconclusive = no clear call, values can overlap the other calls; note: plate controls were buffer without enzyme for full effect and enzyme alone for no effect
SSB-PriA inh: K. pneumoniae PriA-SSBct interaction inhibition | 0.6% of 430,000 active | AlphaScreen SSBct-PriA binding, biotinylated peptide | inhibition, % at 33 µM; in the data active = inhibition mostly above about 37%, no sharp cut-off; inactive = mostly below about 20%;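 note: plate controls were negative control peptide for no effect and reference peptide for full effect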
Autofluor counter: counter-screen for toxin protease inhibitors: compound fluorescence. compound autofluorescence counterscreen, microsphere flow cytometry; stronger effect = higher value. 3.1% of 360,000 active. fluorescence intensity (test concentration not listed). AID 624483; in the data active = fluorescence intensity above about 16000; inconclusive = no clear call, values can overlap the other calls
BoNT-F LC inh: blocks Botulinum neurotoxin F light chain protease; Multiplex microsphere protease cleavage assay, flow cytometry; inhibition, % at 10 µM; 0.22% of 360,000 active; in the data active = inhibition above about 35%, passing the limit was not always enough; inconclusive = no clear call, values can overlap the other calls; note: plate controls were buffer without enzyme for full effect and enzyme alone for no effect
BoNT-A LC CP1: BoNT/A light chain protease inhibition | shares compounds with BoNT-F LC inh | multiplex microsphere protease assay, flow cytometry | inhibition, % at 10 µM | 3% of 720 active | AID 602139; in the data active = inhibition above about 32%
BoNT-F LC CP1: inhibitors of Botulinum neurotoxin F light chain protease; 720 tested, under 10 active; shares compounds with BoNT-F LC inh; inhibition, % at 10 µM; multiplex microsphere protease cleavage assay, flow cytometry
LF protease CP1: inhibitors of Bacillus anthracis lethal factor protease; shares compounds with BoNT-F LC inh; multiplex microsphere protease cleavage assay, LF; inhibition, % at 10 µM; 720 tested, under 10 active; AID 602142
An asterisk follows results filed as active. Unless noted, the rule behind the calls is not given here.

How did CS(=O)(=O)c1ccc(CCC(=O)NC2CCN(c3nccs3)CC2)cc1 do in these assays?
SSB-PriA inh: -11

Results for COc1cc(OC)cc(C(=O)NCc2ccc3[nH]c(C)cc3c2)c1 ?
Anthrax LF inh2: -22; BoNT A protease: 48*; SSB-PriA inh: 3; Autofluor counter: 2898; BoNT-F LC inh: -60; BoNT-A LC CP1: -1; BoNT-F LC CP1: -6; LF protease CP1: -3

Results for CCCCC(=O)C1CCN(Cc2ccccc2)CC1 ?
Anthrax LF inh2: -2; BoNT A protease: 0; SSB-PriA inh: -4; Autofluor counter: 7263; BoNT-F LC inh: 33; BoNT-A LC CP1: 1; BoNT-F LC CP1: -5; LF protease CP1: 0

How did CC(C)Oc1cccc(NC(=O)c2cccn(Cc3ccc4c(c3)OC(F)(F)O4)c2=O)c1 do in these assays?
Anthrax LF inh2: -8; BoNT A protease: -1; SSB-PriA inh: -24; Autofluor counter: 10002; BoNT-F LC inh: -7

How did CN1C(=O)NC(NS(=O)(=O)c2ccc(N)cc2)(C(F)(F)F)C1=O (stereo unspecified) do in these assays?
Anthrax LF inh2: 3; BoNT A protease: 0; SSB-PriA inh: -15; Autofluor counter: 4773; BoNT-F LC inh: -2

Results for CN1CCc2c(sc3nc(SCC(N)=O)n(-c4ccc(Cl)cc4)c(=O)c23)C1 ?
Anthrax LF inh2: -6; BoNT A protease: 66*; SSB-PriA inh: -3; Autofluor counter: 9910; BoNT-F LC inh: -41; BoNT-A LC CP1: 4; BoNT-F LC CP1: -7; LF protease CP1: 1

What do the screens show for `COc1cccc(C(=O)Nc2nnc(CS(=O)(=O)c3ccccc3)o2)c1OC`?
SSB-PriA inh: -1

How did CN1C(=O)C(=Cc2cccs2)C(=O)N(C)C1=O do in these assays?
SSB-PriA inh: 3

How did COc1ccc(C(=O)N2CCN(Cc3ccc(OC)c(OC)c3)CC2)cc1 do in these assays?
Anthrax LF inh2: 17; BoNT A protease: 4; SSB-PriA inh: -20; Autofluor counter: 3398; BoNT-F LC inh: 44*; BoNT-A LC CP1: 0; BoNT-F LC CP1: 3; LF protease CP1: -1

Results for COC(=O)CSc1ncnc2scc(-c3ccccc3)c12 ?
Anthrax LF inh2: -6; BoNT A protease: -1; SSB-PriA inh: -24; Autofluor counter: 4550; BoNT-F LC inh: -2

How did C[C@](O)(CNC(=O)c1ccccc1C(F)(F)F)c1ccc(-c2ccccc2)cc1 do in these assays?
SSB-PriA inh: -9

What do the screens show for `CCOC(=O)C1=CC(=O)CC(C)(C)O1`?
Anthrax LF inh2: 1; BoNT A protease: 0; SSB-PriA inh: -2; Autofluor counter: 3848; BoNT-F LC inh: 2

What do the screens show for `O=c1[nH]c(Nc2ccccc2Cl)cc2ccccc12`?
Anthrax LF inh2: -4; BoNT A protease: 0; SSB-PriA inh: -9; Autofluor counter: 4265; BoNT-F LC inh: -2

How did O=C(COc1ccccc1)N(Cc1nnc(-c2ccccc2Cl)o1)C1CC1 do in these assays?
Anthrax LF inh2: 0; BoNT A protease: 12; SSB-PriA inh: -20; Autofluor counter: 5742; BoNT-F LC inh: 37*; BoNT-A LC CP1: 1; BoNT-F LC CP1: -6; LF protease CP1: 4

How did O=C(CCN1CCOCC1)c1ccc(Cl)cc1 do in these assays?
Anthrax LF inh2: -2; BoNT A protease: 5; SSB-PriA inh: 2; Autofluor counter: 3570; BoNT-F LC inh: 42*; BoNT-A LC CP1: 0; BoNT-F LC CP1: -1; LF protease CP1: 2

What do the screens show for `Cc1ccc2cc(/C=N/Nc3nc4ccccc4c(=O)n3-c3ccccc3C)c(Cl)nc2c1`?
SSB-PriA inh: -1

Results for CCSc1ccccc1C(=O)NCC#CCN1CCOCC1 ?
SSB-PriA inh: -12

Results for NS(=O)(=O)c1ccc(NCc2c(F)cccc2Cl)cc1 ?
Anthrax LF inh2: -8; BoNT A protease: 38*; SSB-PriA inh: -11; Autofluor counter: 8836; BoNT-F LC inh: 46*; BoNT-A LC CP1: 1; BoNT-F LC CP1: 0; LF protease CP1: -3

Results for O=C(NCc1ccc(F)cc1Cl)c1ccc(CS(=O)(=O)Cc2ccccc2F)o1 ?
SSB-PriA inh: -27

Results for CC(=O)c1ccc(S(=O)(=O)N2CCN(S(=O)(=O)c3ccccc3C(F)(F)F)CC2)cc1 ?
Anthrax LF inh2: -9; BoNT A protease: -3; SSB-PriA inh: 2; Autofluor counter: 3903; BoNT-F LC inh: -18

What do the screens show for `CC1CCc2c(sc(NC(=O)CCSc3ccc(F)cc3)c2C(N)=O)C1` (stereo unspecified)?
SSB-PriA inh: -16

What do the screens show for `O=C(Nc1ccc2nc(-c3cccs3)c(-c3cccs3)nc2c1)NC1CC1`?
Anthrax LF inh2: 54*; BoNT A protease: 83*; SSB-PriA inh: -11; Autofluor counter: 6638; BoNT-F LC inh: 36*; BoNT-A LC CP1: 50*; BoNT-F LC CP1: -1; LF protease CP1: 31*

How did COc1ccccc1CNC(=O)Cc1c[nH]c2ccccc12 do in these assays?
Anthrax LF inh2: -6; BoNT A protease: 1; SSB-PriA inh: 3; Autofluor counter: 2995; BoNT-F LC inh: 36*; BoNT-A LC CP1: -1; BoNT-F LC CP1: -1; LF protease CP1: 2

How did Cc1cc(C)n(C(=O)CN2C(=O)c3cccc4cccc(c34)C2=O)n1 do in these assays?
SSB-PriA inh: -21

How did O=C(c1ccccc1)N1CCCC(C(=O)N2CCc3ccccc3C2)C1 (stereo unspecified) do in these assays?
Anthrax LF inh2: 3; BoNT A protease: 0; SSB-PriA inh: 2; Autofluor counter: 5418; BoNT-F LC inh: -16

How did O=C(CSc1nnc(CNC(=O)c2cccc3ccccc23)n1-c1cccc(C(F)(F)F)c1)Nc1ccc(F)cc1 do in these assays?
SSB-PriA inh: 2

Results for CC(C)OC(=O)C(C)Nc1ccc(F)c(Cl)c1 (stereo unspecified) ?
Anthrax LF inh2: -7; BoNT A protease: -4; SSB-PriA inh: -9; Autofluor counter: 3010; BoNT-F LC inh: 40*; BoNT-A LC CP1: -2; BoNT-F LC CP1: -5; LF protease CP1: -6

How did Cc1ccc(C(=O)Nc2ccccc2C(=O)O)cc1S(=O)(=O)Nc1ccc(Br)cc1 do in these assays?
SSB-PriA inh: -5; BoNT-A LC CP1: 0; BoNT-F LC CP1: -7; LF protease CP1: 2

What do the screens show for `O=C(O)C1Nc2c(C(F)(F)F)ccc(Cl)c2C2C=CCC12` (stereo unspecified)?
Anthrax LF inh2: 40*; BoNT A protease: -4; SSB-PriA inh: 7; Autofluor counter: 3213; BoNT-F LC inh: -19; BoNT-A LC CP1: 1; BoNT-F LC CP1: -3; LF protease CP1: -6

Results for O=C(NCS(=O)(=O)c1ccccc1)c1ccccc1 ?
Anthrax LF inh2: -2; BoNT A protease: 2; SSB-PriA inh: 2; Autofluor counter: 4447; BoNT-F LC inh: 36*; BoNT-A LC CP1: 1; BoNT-F LC CP1: 2; LF protease CP1: 4

Bioassay records as filed in PubChem.
